The first assay addresses Focal adhesion kinase 1 (Homo sapiens) (UniProt Q05397). Description: PTK2 protein binding on printed compound slides – biochemical, small-molecule microarray, 635/667 nm fluorescence, BSA, DTT, primary screen (AID 1130).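 Note: composite of spot emission at 667 nm and signal to noise over triplicate slides.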 Particulars: 635 nm fluorescence, higher = more signal.
Focal adhesion kinase 1 (Homo sapiens), sequence (Q05397 whole entry, looked up): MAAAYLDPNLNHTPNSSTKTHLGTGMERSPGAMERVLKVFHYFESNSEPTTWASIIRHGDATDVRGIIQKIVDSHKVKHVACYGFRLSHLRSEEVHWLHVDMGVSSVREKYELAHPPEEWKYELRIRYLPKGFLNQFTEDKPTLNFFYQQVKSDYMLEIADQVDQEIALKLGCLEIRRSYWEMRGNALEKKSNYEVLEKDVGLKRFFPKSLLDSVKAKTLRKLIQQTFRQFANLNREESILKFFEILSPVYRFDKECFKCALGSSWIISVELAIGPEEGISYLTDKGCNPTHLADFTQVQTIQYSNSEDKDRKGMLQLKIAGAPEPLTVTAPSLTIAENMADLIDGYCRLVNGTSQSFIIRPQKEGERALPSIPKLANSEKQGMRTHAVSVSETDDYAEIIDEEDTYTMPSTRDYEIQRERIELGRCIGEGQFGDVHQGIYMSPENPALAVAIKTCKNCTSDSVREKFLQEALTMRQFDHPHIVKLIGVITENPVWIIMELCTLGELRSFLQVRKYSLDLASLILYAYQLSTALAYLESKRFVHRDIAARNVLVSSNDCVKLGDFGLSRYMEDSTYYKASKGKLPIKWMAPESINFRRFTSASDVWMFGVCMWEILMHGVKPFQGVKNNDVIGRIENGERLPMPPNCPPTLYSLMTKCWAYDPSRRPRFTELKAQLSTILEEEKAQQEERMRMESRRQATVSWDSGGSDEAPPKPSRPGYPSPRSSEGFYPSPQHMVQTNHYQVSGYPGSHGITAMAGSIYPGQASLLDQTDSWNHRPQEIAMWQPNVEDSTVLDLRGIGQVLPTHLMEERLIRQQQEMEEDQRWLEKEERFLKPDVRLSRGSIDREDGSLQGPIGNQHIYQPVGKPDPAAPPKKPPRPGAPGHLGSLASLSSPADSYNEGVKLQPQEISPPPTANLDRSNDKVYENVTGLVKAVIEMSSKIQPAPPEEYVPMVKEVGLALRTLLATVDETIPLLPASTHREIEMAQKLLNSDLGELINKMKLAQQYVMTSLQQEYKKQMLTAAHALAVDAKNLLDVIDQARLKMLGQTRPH
`O=C1C[C@@H](O)[C@@H](O)[C@@H]2[C@@H]3C(=O)N(Cc4ccc5c(c4)OCO5)C(=O)[C@@H]3CC[C@H]12`: the composite z-score was found to be 0.381.

As for `COC(=O)[C@@H]1CC[C@@H](C)[C@H](c2ccc(Br)cc2)N1`, the composite z-score was determined as 0.867. Still for that read-out and setting: with `CCOC(=O)[C@H](CC(C)C)NC(=O)CCC1CC(OC(=O)NCCc2ccc(F)cc2)CC2(CCCC(COC(=O)NCC(c3ccccc3)c3ccccc3)O2)O1` (stereo not given in full) the figure was 0.097; with `COC(=O)[C@H](C)NC(=O)CCC1CC(OC(=O)NCc2ccc3c(c2)OCO3)CC2(CCCC(COC(=O)NCc3cccc(C(F)(F)F)c3)O2)O1` (stereo not given in full), 0.587; with `CC(C)=CCCC(C)=CCON=C1C[C@@H](O)[C@@H](O)[C@@H]2[C@@H]3C(=O)N(C(C)(C)C)C(=O)[C@@H]3CC[C@@H]12`, 0.057. On the same count and under the same terms, with `Cc1ccc(S(=O)(=O)NC(CCc2ccccc2)CC(=O)C(C)(C)C)cc1` (stereo not given) the figure was 0.0786. Still for that read-out and setting: as for `C#CCCCON=C1C[C@@H](O)[C@@H](O)[C@@H]2[C@@H]3C(=O)N(c4ccc(F)cc4F)C(=O)[C@@H]3CC[C@H]12`, the figure is 0.208; as for `COC(=O)[C@H](C)NC(=O)CCC1CC(OC(=O)NCc2ccc3c(c2)OCO3)CC2(CCCC(COC(=O)NCCc3ccccc3OC)O2)O1` (stereo not given in full), -0.122; as for `CCCCC#C[C@@H]1C=C[C@H](Oc2ccc(C(=O)OC)cc2)[C@@H](COC(=O)OCC)O1`, -0.0377. Turning to `CO[C@@H]1C=CCC(=O)N2CCC[C@H]2C(=O)OC[C@@H](C)C(=O)OC[C@H]1C`, the composite z-score is -0.267. On the same count and under the same terms, with `COC(=O)CC=C[C@@H](C)[C@H](OCc1cccc(-c2ccccc2)c1)C1CCCCC1` the figure was -0.0125; with `O=C1C2=CC[C@H]3C(=O)N(c4cccc(Oc5ccccc5)c4)C(=O)[C@H]3[C@H]2[C@H](O)[C@@H]2O[C@H]12`, -0.0765. Same read-out and setting: as for `COC(=O)CC=C[C@@H](C)[C@@H](C=NO[C@@H](C)c1cc(-c2c(C)cc(C)cc2C)no1)NS(=O)(=O)c1ccc(C)cc1`, the figure is -0.0927. The compound `CCOC(=O)[C@H](CC(C)C)NC(=O)CCC1CC(OC(=O)NCCc2ccc(F)cc2)CC2(CCCC(COC(=O)NCC3CCCCC3)O2)O1` (stereo not given in full) had a composite z-score of -0.124.

Another assay deals with Fibrinogen (Alexa647-labelled). Description: Alexa647-fibrinogen binding to printed small molecules – biochemical, small-molecule microarray, 635/667 nm fluorescence, artefact control for SMM control-protein annotation, profiling panel (AID 1131).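 Note: z-score merges 667 nm fluorescence with per-spot signal-to-noise over triplicate slides.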 The conditions noted are these: fibrinogen-A647 binding fluorescence, higher = more signal.
The compound `CCOC(=O)C1=NO[C@@]2(C=C(Br)C3(OCCCO3)[C@H]3O[C@H]32)C1` had a composite z-score of 0.982.

`C#CCCCON=C1C[C@@H](O)[C@@H](O)[C@@H]2[C@@H]3C(=O)N(C(C)(C)C)C(=O)[C@@H]3CC[C@H]12` registered a composite z-score of 0.589.

As to `CO[C@@H]1COC(=O)[C@@H](C)COC(=O)[C@@H](C)NC(=O)CC=C[C@@H]1C`, the composite z-score was -1.27. Same read-out and setting: with `COC(=O)CC=C[C@@H](C)[C@@H](C=NO[C@H](C)c1cn([C@H](CO)Cc2ccccc2)nn1)NS(=O)(=O)c1ccc(C)cc1` the figure was 0.951; with `O=C(C=Cc1ccc2c(c1)OCO2)c1ccc(F)cc1`, 0.0796. On the same count and under the same terms, with `CCOC(=O)[C@H](CC(C)C)NC(=O)CCC1CC(OC(=O)NCc2cccc3ccccc23)CC2(CCCC(COC(=O)NCCOC)O2)O1` (stereo not given in full) the figure was 0.959; with `C[C@@H]1C=CCC(=O)OC[C@H]2O[C@@H](C=C[C@@H]2O)[C@H](C)C=CCC(=O)OC1`, -1.06. Same read-out and setting: as for `CCOC(=O)[C@H](CC(C)C)NC(=O)CCC1CC(OC(=O)NCc2cccc3ccccc23)CC2(CCCC(COC(=O)NCCCN3CCCC3=O)O2)O1` (stereo not given in full), the figure is 0.634; as for `CSCC[C@@H]1NC(=O)CC=C[C@@H](C)COC(=O)[C@@H](C)COC1=O`, -2.46. Compound `COc1ccc(O[C@H]2C=C[C@@H](c3ccccc3)O[C@@H]2CON=C(C)CCN2CCc3nc(-c4ccccc4)c(-c4ccccc4)cc3C2)cc1` displayed a composite z-score of 0.948. As for `C=COC[C@@H]1CN2[C@@H](CC[C@@H](C)[C@@H]2c2ccc(Br)cc2)C(=O)O1`, the composite z-score stood at 0.212.

With `COC(=O)CC=C[C@@H](C)[C@@H](C=NOCC[C@@H]1C=C[C@H](OC(C)=O)[C@@H](COC(C)=O)O1)NS(=O)(=O)c1ccc(C)cc1`, the composite z-score was -0.329. On to `CCc1cc2c(nc1CC)CCN(CCC(C)=NOC[C@H]1O[C@H](c3ccccc3)C=C[C@@H]1Oc1ccc(OC)cc1)C2`, for which the composite z-score was found to be 0.0851. On the same count and under the same terms, with `CC(C)CON=C1C[C@@H](O)[C@@H](O)[C@@H]2[C@@H]3C(=O)N(C4CCCCC4)C(=O)[C@@H]3CC[C@@H]12` the figure was 0.476; with `CCN1C(=O)[C@H]2[C@H]3[C@H](O)[C@H](O)CC(=O)[C@@H]3CC[C@H]2C1=O`, 0.583.

With `COC(=O)C1=C(C)N(Cc2ccccc2)[C@]23O[C@](C(=O)OC)(C(=O)N2[C@@H]1c1ccccc1)C(C(=O)OC)=C3C(=O)OC`, the composite z-score is 0.784. Same read-out and setting: as for `CC(C)=NO[C@H](C)c1cn([C@H](CO)Cc2ccccc2)nn1`, the figure is 0.991.

As for `CON=Cc1ccc(C(=O)N2[C@H](c3ccc(C)cc3)[C@@H](C)CC[C@H]2C(=O)OC)cc1`, the composite z-score turned out to be 0.53. Take `CCN1C(=O)[C@@H]2[C@H]3C(=CC[C@@H]2C1=O)C1(OCCCO1)[C@H]1O[C@H]1[C@H]3O`: the composite z-score was determined as 0.982. Same read-out and setting: with `O=C(NN=C1C[C@@H](O)[C@@H](O)[C@@H]2[C@@H]3C(=O)N(C[C@@H]4CCCO4)C(=O)[C@@H]3CC[C@@H]12)OCc1ccccc1` the figure was -0.545; with `CC(CCN1CCc2nc(-c3ccccc3)c(-c3ccccc3)cc2C1)=NOC[C@@H](O)COCc1ccco1`, 0.19. The same measure, in the same setting: with `O=C1[C@H]2[C@H]3[C@H](O)[C@H](O)CC(=NO[C@@H]4O[C@H](CO)[C@@H](O)[C@H](O)[C@H]4O)[C@H]3CC[C@H]2C(=O)N1c1cccc(Oc2ccccc2)c1` the figure was 0.574; with `O=C1C[C@@H](O)[C@@H](O)[C@@H]2[C@@H]3C(=O)N(Cc4ccc5c(c4)OCO5)C(=O)[C@@H]3CC[C@H]12`, 0.735.

Compound `COC(=O)[C@@H]1CC[C@@H](C)[C@H](c2ccc(Br)cc2)N1` returned a composite z-score of 0.689. Still for that read-out and setting: with `CCOC(=O)[C@H](CC(C)C)NC(=O)CCC1CC(OC(=O)NCCc2ccc(F)cc2)CC2(CCCC(COC(=O)NCC(c3ccccc3)c3ccccc3)O2)O1` (stereo not given in full) the figure was 0.874; with `COC(=O)[C@H](C)NC(=O)CCC1CC(OC(=O)NCc2ccc3c(c2)OCO3)CC2(CCCC(COC(=O)NCc3cccc(C(F)(F)F)c3)O2)O1` (stereo not given in full), 0.387. The same measure, in the same setting: with `CC(C)=CCCC(C)=CCON=C1C[C@@H](O)[C@@H](O)[C@@H]2[C@@H]3C(=O)N(C(C)(C)C)C(=O)[C@@H]3CC[C@@H]12` the figure was -0.0293; with `Cc1ccc(S(=O)(=O)NC(CCc2ccccc2)CC(=O)C(C)(C)C)cc1` (stereo not given), 0.821; with `C#CCCCON=C1C[C@@H](O)[C@@H](O)[C@@H]2[C@@H]3C(=O)N(c4ccc(F)cc4F)C(=O)[C@@H]3CC[C@H]12`, 0.894. On the same count and under the same terms, as for `COC(=O)[C@H](C)NC(=O)CCC1CC(OC(=O)NCc2ccc3c(c2)OCO3)CC2(CCCC(COC(=O)NCCc3ccccc3OC)O2)O1` (stereo not given in full), the figure is 0.626.

The compound `CCCCC#C[C@@H]1C=C[C@H](Oc2ccc(C(=O)OC)cc2)[C@@H](COC(=O)OCC)O1` displayed a composite z-score of 0.531. On the same count and under the same terms, with `CO[C@@H]1C=CCC(=O)N2CCC[C@H]2C(=O)OC[C@@H](C)C(=O)OC[C@H]1C` the figure was -0.294. On the same count and under the same terms, with `COC(=O)CC=C[C@@H](C)[C@H](OCc1cccc(-c2ccccc2)c1)C1CCCCC1` the figure was -0.14; with `O=C1C2=CC[C@H]3C(=O)N(c4cccc(Oc5ccccc5)c4)C(=O)[C@H]3[C@H]2[C@H](O)[C@@H]2O[C@H]12`, -0.156. On the same count and under the same terms, as for `COC(=O)CC=C[C@@H](C)[C@@H](C=NO[C@@H](C)c1cc(-c2c(C)cc(C)cc2C)no1)NS(=O)(=O)c1ccc(C)cc1`, the figure is -0.494; as for `CCOC(=O)[C@H](CC(C)C)NC(=O)CCC1CC(OC(=O)NCCc2ccc(F)cc2)CC2(CCCC(COC(=O)NCC3CCCCC3)O2)O1` (stereo not given in full), 0.623.

The record behind these values is PubChem BioAssay.
